Assay outcomes (PubChem BioAssay)
A selection: hits, their analogues and other compounds. The true share with any hit is near 14%.
4-MU autofl – qHTS Assay for Spectroscopic Profiling in 4-MU Spectral Region. hit rate 11% among 59,000. AID 589, 2007. max dye-equivalent concentration, M. compound autofluorescence, 340/450 nm, 4-MU equivalents; active compounds read high; in the data active means max dye-equivalent concentration above about 10 nM; inconclusive means mostly about 1.1 nM to 9.6 nM
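Intrinsic fluorescence at 340/450 nm (ex/em) was read after 15 min at room temperature in pH 8.0, 100 mM Tris. Each compound concentration expressed as 4-MU-equivalent concentration from a six-point 4-MU standard series on each plate.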
A350 fluor – qHTS Assay for Spectroscopic Profiling in A350 Spectral Region. Compound autofluorescence, 340/450 nm, Alexa 350 dye-equivalents; active compounds read high. max dye-equivalent concentration, M. hit rate 11% among 59,000. AID 590, 2007; in the data active means max dye-equivalent concentration above about 10 nM; inconclusive means mostly about 1.1 nM to 9.6 nM
AID923 – qHTS Assay for Allosteric/Competitive Inhibitors of Caspase-1: Spectroscopic Profiling in AFC Spectral Region; compound fluorescence, AFC spectral region (405/520 nm); hit rate 1.1% among 75,000; Potency, µM (titrated, usually from 57.5 µM), for inactives: top-dose fluorescence increase, hits mostly activators; further: potency means the concentration at half of the fitted maximal effect; 0% is about no effect
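Titrations up to 57 uM read every 20 sec for 3 min (405/520 nm) with 50 nM caspase 1 and 5 uM Ac-WEHD-AFC, pH 7.5 HEPES buffer. Fluorescence-vs-time intercept gave baseline, scaled against on-plate AFC standard.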
HSD17B inhib – qHTS Assay for Inhibitors of HSD17B4, hydroxysteroid (17-beta) dehydrogenase 4. hit rate 7.6% among 75,000. 3-hydroxyacyl-CoA dehydrogenase type-2 (Homo sapiens), Q99714. recombinant HSD17B10, NADH fluorescence kinetic. Potency, µM (top dose mostly 57.1 µM), for the others: at the highest dose activity change, negative = inhibition, actives largely listed as inhibitors. AID 893, 2007;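 further: the protocol describes HADH2 (HSD17B10) and not the HSD17B4 of the title; potency means the concentration at half of the fitted maximal effect; on the % scale 0 is the no-effect control and ±100 the full control effect; nearly all actives have a fitted effect of over 70% in size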
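Activity followed as NADH fluorescence increase (ex 360, em 450 nm) every 30 seconds for 4 min, using final 90 uM beta-hydroxybutyryl CoA and 1 mM NAD+. Recombinant His-tagged enzyme, 20 nM, pH 9.0 Tris buffer, 15 min compound preincubation.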
CRE-bla Fsk – Cell signaling CRE-BLA (Fsk stim); CHO CRE-bla reporter (cAMP response element driving beta-lactamase), forskolin EC10, beta-lactamase ratio; Potency, µM (series often up to 38.2 µM), for inactives: at the highest dose activity change, negative = inhibition, most hits filed as activators; AID 662, 2007; hit rate 2.5% among 71,000; active means well fitted activation curve with a large enough effect in the signal ratio, with a control signal flat, not every such curve was filed as active; inconclusive means small, poorly fitted or top-dose-only effect, or effect the other way, or a change in a side signal; the % refers to the signal ratio; further: potency means the concentration at half of the fitted maximal effect; % of control where 0% means no effect
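Modulation of forskolin-driven signalling is measured in CHO cells carrying a CRE-controlled beta-lactamase reporter. Cells are stimulated with EC10 NKH 477 in the presence of titrated compound for 3 h at 37 °C, then loaded with CCF4 for 2 h at room temperature.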
HADH2 inh – qHTS Assay for Inhibitors of HADH2 (Hydroxyacyl-Coenzyme A Dehydrogenase, Type II); 3-hydroxyacyl-CoA dehydrogenase type-2 (Homo sapiens), Q99714; recombinant HADH2, NADH fluorescence, beta-hydroxybutyryl-CoA; Potency, µM (series often up to 57.1 µM), for inactives: at the highest dose activity change, negative = inhibition, actives largely listed as inhibitors; hit rate 3.4% among 73,000; further: potency means the concentration at half of the fitted maximal effect; on the % scale 0 is the no-effect control and ±100 the full control effect; nearly all actives have a fitted effect of over 60% in size
Target sequence (Q99714 whole entry, looked up, one chain of several): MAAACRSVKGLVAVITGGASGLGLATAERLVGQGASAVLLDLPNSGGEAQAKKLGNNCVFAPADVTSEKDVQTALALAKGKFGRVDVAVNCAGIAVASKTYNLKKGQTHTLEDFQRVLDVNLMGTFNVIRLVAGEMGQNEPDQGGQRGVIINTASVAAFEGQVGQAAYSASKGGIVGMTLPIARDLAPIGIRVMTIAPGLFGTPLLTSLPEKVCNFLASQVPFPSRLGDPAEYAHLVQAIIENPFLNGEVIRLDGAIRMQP
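Read-out: 360 nm excitation, 450 nm emission, kinetic over 4 min. Conditions: His-tagged human HADH2 20 nM, pH 9.0 Tris with Tween-20, 1 mM NAD+, 90 uM beta-hydroxybutyryl-CoA.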
* = called active by the depositor; i = inactive; ? = inconclusive; nt = no result shown; [ ] = dose if it differs, or a comment. Unless noted, the call rests on the fitted dose curve; in most records, active means well fitted curve in the direction sought with a large enough effect; inconclusive means small, poorly fitted or top-dose-only effect, or another doubt; inactive means no such curve, though single readings can be large; an effect the other way counts as inactive or inconclusive.

SMILES | 4-MU autofl | A350 fluor | AID923 | HSD17B inhib | CRE-bla Fsk | HADH2 inh
Cn1c(=O)c2c3c(sc2n2c(SCC(=O)c4ccccc4)nnc12)COC(C)(C)C3 | i | i | nt | nt | nt | nt
COc1cc(OC)cc(C(=O)N(Cc2cc3cc(C)ccc3[nH]c2=O)C(C)C)c1 | ? | ? | 3.3% | ? | -3.0% | 1.4%
Oc1ccc(O)cc1 | i | i | 5.1% | 1.26µM* | ? | 0.398µM*
c1ccc(CCc2ccccc2-c2nc(-c3cccnc3)no2)cc1 | i | i | 0.1% | -11.3% | 3.16µM* | 4.7%
COc1ccc2c(CC(=O)NCc3ccc4c(c3)OCO4)coc2c1 | i | i | -0.8% | -21.5% | ? | -8.2%
CN(C)C(=O)c1ccc(-c2nc(NCc3cccnc3)c3ccccc3n2)cc1 | i | i | -1.0% | -22.0% | 1.58µM* | ?
CC(=O)C(C)Oc1ccc2c3c(c(=O)oc2c1)CCCCC3 (centres undefined) | 5.12e-08M* | 4.65e-08M* | -5.6% | 25.1µM* | ? | 20µM*
Clc1ccc(-c2nnc(-c3ccc(Br)o3)o2)c(Cl)c1 | nt | nt | -1.1% | 31.6µM* | 9.8% | 74.0%
N#Cc1ccccc1NC(=O)CSc1nccn1CCc1ccccc1 | ? | ? | 0.5% | 4.6% | -13.8% | -5.2%
CCN=C1Cn2c(nc3scc(-c4ccccc4)c3c2=O)CN1CC | 4.89e-08M* | 6.95e-08M* | 5.5% | ? | -14.3% | 0.5%
COC(=O)c1ccc(C(=O)OC)c(NC(=O)COc2ccccc2OC)c1 | 3.96e-08M* | 4.46e-08M* | 4.1% | ? | 18.6% | 10µM*
CC(C)COc1ccc(C(=O)N(Cc2ccco2)C2CCS(=O)(=O)C2)cc1 (centres undefined) | 1.28e-07M* | 1.73e-07M* | 1.3% | 25.1µM* | -4.5% | -2.4%
Cc1ccc2[nH]c(=O)c(CN(CC3CCCO3)C(=O)c3ccco3)cc2c1 (centres undefined) | ? | ? | -1.7% | -1.7% | -2.8% | 3.1%
c1coc(-c2nnc(SCc3nc4ccccc4[nH]3)o2)c1 | ? | ? | 5.0% | -12.1% | ? | -15.7%
CCc1c(C)c2ccc(OCC(=O)OC(C)C)c(C)c2oc1=O | i | ? | -1.7% | 31.6µM* | 23.0% | 25.1µM*
COCCNc1nc2c(c(=O)n(C)c(=O)n2C)n1Cc1cccc(C)c1 | i | ? | 2.1% | 0.3% | 21.0% | 1.1%
CC(=O)Oc1cc(OC(C)=O)c2c(c1)OC(c1ccc(OC(C)=O)c(OC(C)=O)c1)C(OC(C)=O)C2 (centres undefined) | nt | nt | 0.1% | -8.9% | nt | nt
COc1cc2cc(CN(Cc3cccnc3)C(=O)NCc3ccccc3)c(=O)[nH]c2cc1OC | 2.48e-07M* | 2.2e-07M* | 2.1% | 25.1µM* | 5.2% | -29.4%
COCc1cc(C)nc(SCC(=O)N2CCC(C)CC2)c1C#N | i | i | 0.3% | -1.2% | 3.4% | ?
CC1(C)CC(=O)C2=C(C1)NC(Nc1nc3ccccc3o1)=NC21CCCC1 | 6.54e-08M* | 6.46e-08M* | -1.4% | -5.2% | -2.8% | 6.0%
COc1ccc(Cc2ccccc2C(=O)O)c2ccccc12 | i | i | 4.8%[11.5 µM] | 4.0%[11.4 µM] | 15.6%[7.6 µM] | 3.2%[11.4 µM]
CCc1cc(=O)oc2cc(OC(C)C(=O)O)c(Cl)cc12 (centres undefined) | 2.53e-08M* | 3.3e-08M* | 1.9% | ? | 10.5% | ?
CC(C)=CCc1c(O)cc2occ(-c3ccc4c(c3)OCO4)c(=O)c2c1O | nt | nt | 1.1% | 7.3% | nt | nt
Cc1ccc(C)c2[nH]c(=O)c(CCNC(=O)c3ccc(S(=O)(=O)N(C)C)cc3)cc12 | nt | nt | 3.7% | 8.9% | ? | 5.6%
CCn1c(/C(C#N)=C(\O)CCc2ccccc2)nc2ccccc21 | i | i | 3.9% | 5.8% | ? | 6.4%
COCCNC(=O)C(c1ccco1)N(C(=O)Cn1nnc2ccccc21)c1ccc(C)cc1C (centres undefined) | 4.1e-08M* | 4.41e-08M* | 0.7% | 0.3% | -12.4% | 3.6%
Cc1ccc(-n2c3c(cc(C(=O)Nc4cccc(C)n4)c2=O)C(=O)CCC3)cc1 | i | ? | 0.7% | -12.7% | -1.8% | -16.3%
Cn1c(=O)c2c(O)cc(=O)n(-c3ccccc3)c2n(C)c1=O | i | i | 0.1% | 5.3% | 0.9% | 8.9%
